{
  "source": "PubChem BioAssay AID504467",
  "about": "(National Center for Advancing Translational Sciences (NCATS), 2011)",
  "note": "The campaign covered roughly 330,000 compounds. About 7,700 (2.3%) were called active. About 26% were inconclusive and are not listed. Shown is part of a subset that was picked to be rich in actives. Unmarked numbers belong to inactive results. Calls come from the whole dose curve; as a rule, active = well fitted inhibition curve with a large enough effect; inconclusive = small, poorly fitted or top-dose-only effect, or effect the other way; inactive = flat fitted curve, though single readings scatter. % is set by controls: 0 for no effect and ±100 for the full control effect; potency is the fitted concentration of half-maximal effect.",
  "data": [
    {"experiment": "qHTS screen for small molecules that inhibit ELG1-dependent DNA repair in human embryonic kidney (HEK293T) cells expressing luciferase-tagged ELG1; note: nearly all actives have a fitted effect of over 55% in size", "details": "HEK293T ELG1-luciferase reporter, luminescence, 16 h, DNA damage induced by 5-fluorouridine; series mostly up to 46.1 µM; activity change, negative = inhibition: at the top concentration", "method_in_brief": "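HEK293T cells expressing luciferase-tagged ELG1 (2,000/well) received 5-Fluorouridine plus compound or DMSO for 16 hr at 37 °C. Luciferase was read by ONE-Glo luminescence after 30 min at room temperature.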", "units": {"activity change, negative = inhibition": "%"}, "values": [
      {"smiles": "O=C(CNC(=O)C1COc2ccccc2O1)N/N=C/c1cc(Br)c(O)c(Br)c1", "note": "(stereo not given)", "activity change, negative = inhibition": -3.97},
      {"smiles": "Cc1ccc(/C=N/NC(=O)c2cc3ccccc3cc2O)o1", "activity change, negative = inhibition": 14.5},
      {"smiles": "CCN(CC(=O)NCCc1ccccc1)S(=O)(=O)c1ccccc1", "activity change, negative = inhibition": 6.38},
      {"smiles": "C=CCN1CN(S(=O)(=O)c2ccc(OC)cc2)c2nc3ccccc3nc21", "activity change, negative = inhibition": 4.11},
      {"smiles": "Cc1c(O)c(C)c2c(c1O)C(=O)C[C@@H](c1ccccc1)O2", "activity change, negative = inhibition": 20.9},
      {"smiles": "Cc1c(NC(=O)C(C)OC(=O)c2ccccc2O)c(=O)n(-c2ccccc2)n1C", "note": "(stereo not given)", "activity change, negative = inhibition": 22.8},
      {"smiles": "CCCOc1ccc(C(=O)C(CCC(CNCC)C(=O)c2ccc(OCCC)cc2)CNCC)cc1", "note": "(stereo not given)", "Potency": "23.1 µM (active)"},
      {"smiles": "COc1ccccc1C(CNC(=O)c1cccc(S(=O)(=O)Nc2ccc(F)cc2)c1)N(C)C", "note": "(stereo not given)", "activity change, negative = inhibition": -1.22},
      {"smiles": "CCN(C(=O)COC(=O)c1c(NC(C)=O)sc(C)c1C)C1CCS(=O)(=O)C1", "note": "(stereo not given)", "activity change, negative = inhibition": -2.68},
      {"smiles": "Cc1ccc(-n2nc3c(=O)n(C(C)C(=O)NCc4ccc5c(c4)OCO5)nc(C)c3c2C)cc1", "note": "(stereo not given)", "activity change, negative = inhibition": -19.3},
      {"smiles": "COc1ccc(C(=O)CSc2nnc(-c3ccco3)o2)cc1", "activity change, negative = inhibition": 4.26},
      {"smiles": "Cc1nc(C(=O)Nc2ccc(Cl)cc2)sc1C1(C)CC(c2ccccc2)=NO1", "note": "(stereo not given)", "Potency": "18.3 µM (active)"},
      {"smiles": "O=C1COc2ccc(C(=O)CSc3ccc(Br)cc3)cc2N1", "activity change, negative = inhibition": -17},
      {"smiles": "CC(C(=O)N1CCc2ccccc21)N(C)CC(=O)Nc1ccc(F)cc1", "note": "(stereo not given)", "activity change, negative = inhibition": -4.18},
      {"smiles": "COc1cccc(NC(=S)N(CCc2c(C)[nH]c3ccccc23)Cc2ccco2)c1", "Potency": "20.6 µM (active)"},
      {"smiles": "CCN(CC(=O)Nc1ccc2c(c1)OCO2)S(=O)(=O)c1ccccc1", "activity change, negative = inhibition": 1.72},
      {"smiles": "COc1ccc(S(=O)(=O)N(C)C[C@H]2Oc3c(NC(=O)Nc4ccc5c(c4)OCO5)cccc3C(=O)N([C@H](C)CO)C[C@@H]2C)cc1", "Potency": "11.6 µM (active)"},
      {"smiles": "Cc1cccc(CSc2nc3c(c(=O)n2C)SCC3)c1", "Potency": "14.6 µM (active)"},
      {"smiles": "Cc1ccccc1NC(=S)NC(=O)Cc1ccc(Cl)cc1", "activity change, negative = inhibition": 1.58},
      {"smiles": "COc1ccc(C(=O)Nc2ccccc2C(=O)N2CCN(c3ccccc3)CC2)cc1", "activity change, negative = inhibition": 8.95},
      {"smiles": "CCOc1ccc(N(CC(=O)Nc2cccc(OC)c2)S(C)(=O)=O)cc1", "activity change, negative = inhibition": 15.1},
      {"smiles": "Cc1nn(Cc2ccc(Cl)c(Cl)c2)c(C)c1NC(=O)c1cc(C2CC2)on1", "Potency": "16.4 µM (active)"},
      {"smiles": "O=C(Cc1ccccc1)Nc1ccc(NC(=O)c2cccnc2)cc1", "activity change, negative = inhibition": 2.94},
      {"smiles": "COc1ccccc1N1CCN(C(=O)c2cc3c(-c4ccc(Cl)cc4)nn(C)c3s2)CC1", "Potency": "11.6 µM (active)"},
      {"smiles": "CC(C)C[C@H]1CN=C(Nc2ccccc2)N1CC1CCCCC1", "activity change, negative = inhibition": -13.2},
      {"smiles": "COc1ccc(CCNC(=O)CCc2cn(C)c3ccccc23)c(OC)c1", "Potency": "inactive"},
      {"smiles": "CN(CC(=O)NCC(c1ccccc1)N1CCCC1)S(=O)(=O)c1ccc(Cl)cc1", "note": "(stereo not given)", "activity change, negative = inhibition": 8.82},
      {"smiles": "CN(C(=O)COC(=O)Cc1ccccc1[N+](=O)[O-])C1CCS(=O)(=O)C1", "note": "(stereo not given)", "activity change, negative = inhibition": 0},
      {"smiles": "CCOC(=O)N1CCN(C(=O)c2ccc3c(=O)n(CCc4ccc(OC)c(OC)c4)c(=O)[nH]c3c2)CC1", "activity change, negative = inhibition": -21.5},
      {"smiles": "Cc1ccc(S(=O)(=O)N(C)CC(=O)NCC(c2ccc(F)cc2)N2CCOCC2)cc1", "note": "(stereo not given)", "activity change, negative = inhibition": 1.93},
      {"smiles": "Cc1ccc(C(=O)OCC(=O)Nc2ccc(Cl)cn2)cc1S(=O)(=O)N1CCOCC1", "activity change, negative = inhibition": 11.3},
      {"smiles": "Cc1ccc(NC(=O)COC(=O)C2CC2)cc1S(=O)(=O)N1CCOCC1", "activity change, negative = inhibition": 10.1},
      {"smiles": "COc1ccc(NS(=O)(=O)c2ccc(N3CCOCC3)c(NC(=O)c3ccccc3Br)c2)cc1", "activity change, negative = inhibition": -26.6},
      {"smiles": "C=CCOC(=O)C1=C(C)NC(C)=C(C(=O)OCC=C)C1c1cccs1", "activity change, negative = inhibition": -9.34},
      {"smiles": "CCCCN(C(=O)c1ccc2ccccc2c1)c1c(N)n(CCCC)c(=O)[nH]c1=O", "activity change, negative = inhibition": 0},
      {"smiles": "Cc1ccc(F)cc1NC(=O)CSCc1c(C)noc1C", "activity change, negative = inhibition": 23.3},
      {"smiles": "CC(=O)NC12CC3CC(C1)CC(C(=O)N1CCN(S(=O)(=O)c4cccs4)CC1)(C3)C2", "activity change, negative = inhibition": -2.67},
      {"smiles": "CSc1ncc(C(=O)Nc2ccc(C)cc2C)c(C)n1", "activity change, negative = inhibition": 6.34},
      {"smiles": "NS(=O)(=O)c1cccc(NC(=O)CSc2nc3ccccc3n2-c2ccccc2)c1", "Potency": "9.2 µM (active)"},
      {"smiles": "CCOCCn1[nH]c2ccccc2c1=O", "activity change, negative = inhibition": 13.6},
      {"smiles": "CC(C)(C)c1ccc(C(=O)N2CCN(CCNC(=O)C(=O)Nc3ccc(F)cc3)CC2)cc1", "activity change, negative = inhibition": -5.49},
      {"smiles": "CC1(C)Cc2cccc(OCC(=O)NCc3ccccc3)c2O1", "activity change, negative = inhibition": 16.1},
      {"smiles": "COc1ccc(NC(=O)CNC(=O)Cc2ccccc2)cc1OC", "activity change, negative = inhibition": 1.57},
      {"smiles": "CCOc1ccc(C(=O)Nc2ccc(S(=O)(=O)NCC3CCCO3)cc2)cc1OCC", "note": "(stereo not given)", "activity change, negative = inhibition": -11.3},
      {"smiles": "Cc1ccc(C)c(N2CCN(C(=O)CCCn3c(=O)c4cccn4c4cccnc43)CC2)c1", "Potency": "18.3 µM (active)"},
      {"smiles": "O=C(COC(=O)c1ccc([N+](=O)[O-])o1)NC12CC3CC(CC(C3)C1)C2", "activity change, negative = inhibition": 9.39},
      {"smiles": "CC(=O)c1c(C)[nH]c(C(=O)COC(=O)CCOc2ccc(C)cc2)c1C", "activity change, negative = inhibition": 12.8},
      {"smiles": "CCC(=O)Nc1ccccc1N1CCN(S(C)(=O)=O)CC1", "activity change, negative = inhibition": 8.38},
      {"smiles": "CCN(CC(=O)Nc1ccc(OC)cc1)C(=O)c1ccc(Cl)c(S(=O)(=O)N2CCCC2)c1", "activity change, negative = inhibition": -8.47},
      {"smiles": "CCc1ccc(Nc2n[n+](-c3ccccc3)c(-c3cccc(Cl)c3Cl)s2)cc1", "activity change, negative = inhibition": -28.7}
    ]}
  ]
}
